TLR4-MyD88 BLA = inhibitors of TLR4-MyD88 association in cells, primary screen, cell-based, HeLa CL3-4, BLA complementation, FRET ratio | actives 0.18% (n = 200,000) | inhibition, % at 8.4 µM | HeLa CL3-4 TLR4/MyD88 BLA complementation; in the data active means inhibition above about 25%
B2AR ag = beta2AR agonists driving receptor internalization, primary screen, cell-based, FAP fluorogen, flow cytometry. response, % (no concentration beside the values). Am2.2-beta2AR cells. actives 0.43% (n = 340,000). AID 504454, 2011;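 active means response above a set limit, near 3 SD of response in nonfluorescent compounds, cut at about 42% in these data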
Target sequence (P07550 whole entry, looked up): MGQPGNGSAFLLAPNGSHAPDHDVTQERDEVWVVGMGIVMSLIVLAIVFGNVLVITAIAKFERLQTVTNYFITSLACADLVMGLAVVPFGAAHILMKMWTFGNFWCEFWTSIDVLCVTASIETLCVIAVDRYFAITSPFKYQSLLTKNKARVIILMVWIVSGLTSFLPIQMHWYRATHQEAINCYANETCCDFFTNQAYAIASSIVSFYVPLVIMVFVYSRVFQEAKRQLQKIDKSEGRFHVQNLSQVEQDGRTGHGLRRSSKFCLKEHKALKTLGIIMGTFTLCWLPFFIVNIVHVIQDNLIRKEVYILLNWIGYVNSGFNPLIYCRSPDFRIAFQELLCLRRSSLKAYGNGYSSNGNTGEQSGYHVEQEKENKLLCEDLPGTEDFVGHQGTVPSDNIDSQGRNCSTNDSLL
NOD2 RIPK2 PPI = NOD2-RIPK2 binding disruptors in cells, primary screen, fluorescence, CHO cells, BLA complementation; Receptor-interacting serine/threonine-protein kinase 2 (Homo sapiens), O43353; CCF4 ratio; inhibition, % at 4.98 µM; actives 0.38% (n = 360,000); AID 624267, 2012; in the data active means inhibition above about 21%
NTR1 ag = agonists of human NTR1, primary screen, imaging, U2OS cells, beta-arrestin-GFP, high content; NTR1-U2OS beta-arrestin-GFP spot imaging, agonist mode; activation, % at 20 µM; actives 0.17% (n = 330,000); AID 493036, 2011;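 active means activation at or above 40% of the spot to cytoplasm intensity ratio, with at least 20 cells analyzed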
ABHD5-PLIN5 inh = ABHD5-PLIN5 interaction inhibitors, primary screen, cell lysate, split luciferase complementation, luminescence; Perilipin-5 (Homo sapiens) + 1-acylglycerol-3-phosphate O-acyltransferase ABHD5 (Homo …; Split G. princeps luciferase complementation, 4 h; inhibition, % at 4 µM; actives 0.78% (n = 360,000); AID 602281, 2012;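 active means inhibition above the mean inhibition across every tested compound plus 3 SD, cut at about 22% in these data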
TLR9-MyD88 block = inhibitors of TLR9-MyD88 association in cells, primary screen, cell-based, CHO, BLA complementation, fluorescence. Toll-like receptor 9 (Homo sapiens) + Myeloid differentiation primary response protein …. CCF4 FRET ratio. inhibition, % at 4.98 µM. actives 0.21% (n = 340,000);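 active means inhibition above the mean over all tested compounds plus 3 SD, cut at about 21% in these data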
NOD2-RIPK2 conf = NOD2-RIPK2 binding disruptors, retest, confirmation, fluorescence, CHO cells, BLA complementation, triplicate; shares compounds with NOD2 RIPK2 PPI; inhibition, % at 4.98 µM; CCF4 FRET; actives 70% (n = 1,200);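 active means mean inhibition across replicates above a set limit taken from the earlier primary screen, cut at about 21% in these data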
NOD2 BLA counter = NOD2-RIPK2 counterscreen BLA reporter activity | shares compounds with NOD2 RIPK2 PPI | actives 57% (n = 1,200) | inhibition, % at 4.98 µM | CHO BLA reporter, CCF4 FRET ratio | AID 624371;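 active means mean inhibition above the low-control mean inhibition plus three low-control SD, cut at about 11% in these data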
Each line names hits and unclear results; the compound was inactive in the other large screens (follow-up assays come after a bar, where shown). In the library only some 1.5% were active in any assay of this set; here they are far more common.

COc1ccc(-n2ccnc(SCC(=O)NC3CCCC3)c2=O)cc1	none (no result: TLR4-MyD88 BLA)
COCCNC(=O)C1(C)CCCN(C(=O)c2ccc3snnc3c2)C1 (centres undefined)	none (no result: TLR4-MyD88 BLA, B2AR ag, NTR1 ag, TLR9-MyD88 block)
Cc1nn(-c2ccccc2)c2c1P(=O)(O)/C(=C1\N(C)c3ccccc3C1(C)C)C=N2	NOD2 RIPK2 PPI 24 | NOD2-RIPK2 conf inactive | NOD2 BLA counter 19
Cc1ccc(-c2cc(-c3n[nH]c(=S)o3)c3ccccc3n2)cc1	NOD2 RIPK2 PPI 22 (no result: NTR1 ag) | NOD2-RIPK2 conf inactive | NOD2 BLA counter inactive
COc1ccc2c(c1)CCC1C2CCC2(C)C(O)C(=O)CC12 (centres undefined)	none (no result: TLR4-MyD88 BLA, NTR1 ag)
O=C1C(=NO)C(c2ccccc2)Oc2ccccc21 (centres undefined)	NOD2 RIPK2 PPI 28 (no result: TLR4-MyD88 BLA, NTR1 ag) | NOD2-RIPK2 conf inactive | NOD2 BLA counter 27
C=CCn1c(-c2oc3nc(-c4ccccc4)cc(-c4ccccc4)c3c2N)n[nH]c1=S	NOD2 RIPK2 PPI 34 | NOD2-RIPK2 conf 87 | NOD2 BLA counter 88
NS(=O)(=O)c1ccc(NS(=O)(=O)c2ccc(NC(=O)c3ccc(-c4ccccc4)cc3)cc2)cc1	NOD2 RIPK2 PPI 24 | NOD2-RIPK2 conf 23 | NOD2 BLA counter 28
NS(=O)(=O)c1ccc(NC(=O)c2ccc(-c3ccccc3)cc2)cc1	none (no result: NTR1 ag, TLR9-MyD88 block)
COc1ncc(-c2ccc(N3C(c4ccc([N+](=O)[O-])cc4)=Cc4ccccc4C3CC(C)=O)cc2)cn1 (centres undefined)	NOD2 RIPK2 PPI 34 (no result: TLR4-MyD88 BLA, B2AR ag, NTR1 ag, TLR9-MyD88 block) | NOD2-RIPK2 conf inactive | NOD2 BLA counter 18
CC(=O)Nc1ccc(C=C(C(C)=O)C(C)=O)cc1	none (no result: TLR4-MyD88 BLA)
CN1CCN(c2ccc(NC(=O)c3ccc([N+](=O)[O-])o3)cc2Cl)CC1	NOD2 RIPK2 PPI 23 (no result: TLR4-MyD88 BLA) | NOD2-RIPK2 conf inactive | NOD2 BLA counter 17
O=C(O)c1cc(Cl)ccc1-c1ccc(/C=C/c2cc(C(F)(F)F)[nH]c(=O)n2)o1	NOD2 RIPK2 PPI 23 | NOD2-RIPK2 conf 33 | NOD2 BLA counter 42
CC[C@@H]1CCC[C@@H](O)[C@@H](C)C(=O)O[C@H](C)[C@@H](C)C/C=C(C)/C(OC)=C\C(=O)N(C)C([C@@H](C)CC)C(=O)N(C)[C@@H](C(C)C)C(=O)N(C)[C@@H](COC)C(=O)N2CCC[C@H]2C(=O)N(C)[C@@H](C(C)C)C(=O)N2CCC[C@H]2C(=O)O1 (some centres undefined)	none (no result: TLR4-MyD88 BLA, B2AR ag, NTR1 ag, TLR9-MyD88 block)
CCC1=C(CC2NCCc3ccccc32)CC2c3cc(OC)c(OC)cc3CCN2C1 (centres undefined)	none (no result: TLR4-MyD88 BLA, NTR1 ag)
Cc1cc(C)c(NC(=O)C2C(=O)Nc3ccccc3C(=O)N2C(C)(C)C)c(C)c1 (centres undefined)	none (no result: TLR4-MyD88 BLA, B2AR ag, NTR1 ag, TLR9-MyD88 block)
CC1(Oc2ccccc2)CCN(Cc2csc3ccccc23)C1 (centres undefined)	none (no result: TLR4-MyD88 BLA, B2AR ag, NTR1 ag, TLR9-MyD88 block)
Cc1ccc(NC(=O)Cc2ccc(Cl)cc2)cc1S(=O)(=O)N1CCCCCC1	none (no result: TLR4-MyD88 BLA)
O=C(c1ccccc1Cl)N(Cc1ccc(Br)cc1)N1C(=O)CCC1=O	NOD2 RIPK2 PPI 23 | NOD2-RIPK2 conf inactive | NOD2 BLA counter inactive
CCCNC(=O)c1ccc(COc2cccc3ccccc23)o1	NOD2 RIPK2 PPI 26 (no result: TLR4-MyD88 BLA) | NOD2-RIPK2 conf inactive | NOD2 BLA counter inactive
O=C(NN=Cc1c(O)ccc2ccccc12)c1ccncc1	NOD2 RIPK2 PPI 28 (no result: TLR4-MyD88 BLA, NTR1 ag) | NOD2-RIPK2 conf 27 | NOD2 BLA counter 21
Cc1cccc(NC(=O)CNC(=O)c2ccc3c(c2)OCO3)n1	NOD2 RIPK2 PPI 38 (no result: TLR4-MyD88 BLA) | NOD2-RIPK2 conf inactive | NOD2 BLA counter inactive
O=C(c1ccccc1)c1sc(Nc2ccc3c(c2)OCO3)nc1-c1ccccc1	NOD2 RIPK2 PPI 21 (no result: TLR4-MyD88 BLA, B2AR ag, NTR1 ag, TLR9-MyD88 block) | NOD2-RIPK2 conf inactive | NOD2 BLA counter 26
Cc1cccc(NC(=O)CSCC(=O)Nc2cc(S(=O)(=O)N3CCOCC3)ccc2OC(C)C)c1	NOD2 RIPK2 PPI 21 (no result: TLR4-MyD88 BLA) | NOD2-RIPK2 conf inactive | NOD2 BLA counter inactive
CC[C@H]1CN2CCc3cc(OC)c(OC)cc3C2C[C@@H]1C[C@H]1NCCc2cc(OC)c(OC)cc21 (some centres undefined)	NOD2 RIPK2 PPI 23 (no result: TLR4-MyD88 BLA) | NOD2-RIPK2 conf 27 | NOD2 BLA counter inactive
COc1ccc(C(=Cc2ccccc2)C(=O)O)cc1	none (no result: TLR4-MyD88 BLA, NTR1 ag)
CC(C)C(=O)N1CCN(c2ccc(NC(=O)c3ccc([N+](=O)[O-])o3)cc2Cl)CC1	NOD2 RIPK2 PPI 26 (no result: NTR1 ag) | NOD2-RIPK2 conf 23 | NOD2 BLA counter inactive
N#CCCN(Cc1ccccc1)C(=O)CCC(=O)c1ccc(F)cc1	none (no result: TLR4-MyD88 BLA, B2AR ag, NTR1 ag)
CCc1sc(NC(C)=O)nc1-c1ccccc1	none
Cc1ccc(C(=O)/C=C\C(=O)c2ccc(C)cc2)cc1	none (no result: NTR1 ag)
Cc1cc(O)ccc1C1(c2ccc(O)cc2C)OC(=O)c2ccccc21	none
Cc1ccc(C2C=C(c3ccccc3)Nc3nc(N4C(=O)CCC4=O)nn32)cc1 (centres undefined)	NOD2 RIPK2 PPI 45 (no result: TLR9-MyD88 block) | NOD2-RIPK2 conf 33 | NOD2 BLA counter 35
